Test results: PubChem BioAssay (EPA / NIEHS)
Where “and” joins values, the source holds several entries; their conditions need not be identical. Identical values can stand only once. Calls of active or inactive are those of the source. How the source made its calls: active means hit-call score of the fitted dose curve at least 0.9, where 1 is the maximum; inactive means score below 0.9.

Experiments:
[1] = read-out: Epidermal growth factor receptor (EGFR), EGFR (gene 1956); test: BSK_hDFCGF_EGFR: BioMAP Diversity Plus: hDFCGF Assay for Epidermal growth factor receptor (EGFR) Biomarker Activity (AID 2283057); details: primary human foreskin fibroblasts; actives raise or lower the signal
Method in brief: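 Primary human foreskin fibroblasts were exposed to compound for 24 h, after which cell-surface EGFR was quantified by ELISA. Activity was fitted bidirectionally against the DMSO negative control as baseline.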

[2] = read-out: Interleukin-8 (IL8), CXCL8 (gene 3576); test: BSK_hDFCGF_IL8: BioMAP Diversity Plus: hDFCGF Assay for Interleukin-8 (IL8) Biomarker Activity (AID 2283058); details: primary human foreskin fibroblasts; actives raise or lower the signal
Method in brief: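 Primary human foreskin fibroblasts (hDFCGF system) dosed with chemical; IL-8 measured by ELISA 24 hours later. Bidirectional curve fitting relative to DMSO baseline; cytotoxicity tracked in parallel cultures by SRB total protein staining.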

[3] = BSK_hDFCGF_Proliferation: Cell Proliferation Assessment in the BioMAP Diversity Plus: hDFCGF Assay (AID 2283059); details: primary human foreskin fibroblasts;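 further: curves fitted for both rise and fall of signal versus DMSO baseline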
Method in brief: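 Total protein read at 560 nm after 0.1% SRB staining of TCA-fixed human skin fibroblasts, […]. Activity is fitted in both directions relative to DMSO as baseline.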

[4] = BSK_hDFCGF_SRB: Viability Assessment in the BioMAP Diversity Plus: hDFCGF Assay (AID 2283061); details: primary human foreskin fibroblasts;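 further: cells exposed to compound for 24 h before the read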
Method in brief: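 Human foreskin fibroblasts in 96-well plates were treated 24 h. Total protein was measured by 0.1% SRB staining after 10% TCA fixation, read at 560 nm. Data were fitted bidirectionally against DMSO.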

[5] = read-out: TIMP metallopeptidase inhibitor 1 (TIMP1), TIMP1 (gene 7076); test: BSK_hDFCGF_TIMP1: BioMAP Diversity Plus: hDFCGF Assay for TIMP metallopeptidase inhibitor 1 (TIMP1) Biomarker Activity (AID 2283062); details: primary human foreskin fibroblasts; actives raise or lower the signal
Method in brief: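 Human foreskin fibroblast primary cultures dosed for 24 h; secreted/surface TIMP-1 quantified by ELISA. Bidirectional curve fitting against DMSO baseline; cytotoxicity tracked in parallel cultures by SRB total-protein staining.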

[6] = read-out: Vascular cell adhesion molecule 1 (VCAM1), VCAM1 (gene 7412); test: BSK_hDFCGF_VCAM1: BioMAP Diversity Plus: hDFCGF Assay for Vascular cell adhesion molecule 1 (VCAM1) Biomarker Activity (AID 2283065); details: primary human foreskin fibroblasts; actives raise or lower the signal;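 on AC50: VCAM-1 protein level quantified by ELISA after 24 h chemical exposure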
Method in brief: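 Human foreskin fibroblast primary cells dosed with chemical, VCAM-1 measured by ELISA at 24 h. Bidirectional curve fitting relative to DMSO as negative control/baseline.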

[7] = read-out: Plasminogen activator inhibitor-1 (PAI1), SERPINE1 (gene 5054); test: BSK_hDFCGF_PAI1: BioMAP Diversity Plus: hDFCGF Assay for Plasminogen activator inhibitor-1 (PAI1) Biomarker Activity (AID 2283066); details: primary human foreskin fibroblasts; actives raise or lower the signal
Method in brief: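 Human foreskin fibroblasts in the hDFCGF system were dosed with compound for 24 h; PAI-1 was quantified by ELISA. Bidirectional curve fitting used DMSO as negative control and baseline.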

[8] = read-out: Intercellular Adhesion Molecule 1 (ICAM1), ICAM1 (gene 3383); test: BSK_KF3CT_ICAM1: BioMAP Diversity Plus: KF3CT Assay for Intercellular Adhesion Molecule 1 (ICAM1) Biomarker Activity (AID 2283067); details: primary human keratinocytes with fibroblasts; actives raise or lower the signal
Method in brief: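 Human keratinocyte–foreskin fibroblast co-culture was treated for 24 h. Cell-surface ICAM-1 was quantified by ELISA, fitted bidirectionally relative to DMSO. Cytotoxicity was checked in parallel cultures by SRB total-protein staining.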

[9] = read-out: Interferon-gamma inducible Protein 10 (IP10), CXCL10 (gene 3627); test: BSK_KF3CT_IP10: BioMAP Diversity Plus: KF3CT Assay for Interferon-gamma inducible Protein 10 (IP10) Biomarker Activity (AID 2283068); details: primary human keratinocytes with fibroblasts; actives raise or lower the signal
Method in brief: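 Human keratinocyte plus foreskin fibroblast primary co-culture exposed to test chemical for 24 h; IP-10 measured by ELISA. Concentration-response fitted bidirectionally against DMSO control as baseline.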

[10] = BSK_KF3CT_SRB: Viability Assessment in the BioMAP Diversity Plus: KF3CT Assay (AID 2283069); details: primary human keratinocytes with fibroblasts;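 further: total protein by sulforhodamine B staining as a cytotoxicity measure; read 24 h after compound addition; fitted for both signal gain and loss against DMSO baseline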
Method in brief: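 Human keratinocyte and foreskin fibroblast co-culture exposed to chemical for 24 h. Total protein measured in parallel cultures by 0.1% sulforhodamine B staining after 10% TCA fixation, read at 560 nm; bidirectional fit relative to DMSO.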

[11] = read-out: Interleukin-1 alpha (IL1a), IL1A (gene 3552); test: BSK_KF3CT_IL1a: BioMAP Diversity Plus: KF3CT Assay for Interleukin-1 alpha (IL1a) Biomarker Activity (AID 2283070); details: primary human keratinocytes with fibroblasts; actives raise or lower the signal
Method in brief: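 Primary human keratinocyte plus foreskin fibroblast co-culture, dosed and measured at 24 h in 96-well plates. IL-1a level quantified by ELISA; bidirectional fit relative to DMSO.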

[12] = read-out: TIMP metallopeptidase inhibitor 2 (TIMP2), TIMP2 (gene 7077); test: BSK_KF3CT_TIMP2: BioMAP Diversity Plus: KF3CT Assay for TIMP metallopeptidase inhibitor 2 (TIMP2) Biomarker Activity (AID 2283071); details: primary human keratinocytes with fibroblasts; actives raise or lower the signal
Method in brief: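 Human primary keratinocyte/foreskin fibroblast co-culture dosed with chemical and sampled at 24 h. TIMP-2 levels quantified by ELISA; bidirectional fitting against DMSO negative control as baseline.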

[13] = read-out: Matrix Metallopeptidase 9 (MMP9), MMP9 (gene 4318); test: BSK_KF3CT_MMP9: BioMAP Diversity Plus: KF3CT Assay for Matrix Metallopeptidase 9 (MMP9) Biomarker Activity (AID 2283074); details: primary human keratinocytes with fibroblasts; actives raise or lower the signal;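 on AC50: MMP9 protein level quantified by ELISA in the co-culture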
Method in brief: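 Human keratinocyte and foreskin fibroblast co-culture exposed to chemicals for 24 h; MMP9 biomarker measured by ELISA, bidirectional fitting relative to DMSO; cytotoxicity tracked by SRB total protein staining in parallel cultures.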

[14] = read-out: urokinase plasminogen activator (uPA), PLAU (gene 5328); test: BSK_KF3CT_uPA: BioMAP Diversity Plus: KF3CT Assay for urokinase plasminogen activator (uPA) Biomarker Activity (AID 2283075); details: primary human keratinocytes with fibroblasts; actives raise or lower the signal
Method in brief: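 Primary human keratinocyte/foreskin fibroblast co-culture exposed to chemical; uPA measured by ELISA at 24 h. Bidirectional fit versus DMSO, with parallel SRB total-protein staining for cytotoxicity.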

[15] = BSK_LPS_SRB: Viability Assessment in the BioMAP Diversity Plus: LPS Assay (AID 2283079); details: primary human HUVEC with PBMC;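 further: total protein by sulforhodamine B absorbance as a cytotoxicity measure; measured one day after compound addition; fitted in both directions against DMSO so loss or gain of signal counts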
Method in brief: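 Co-culture of human umbilical vein endothelial cells and PBMC, read 24 h after dosing. Total protein by 0.1% SRB staining after 10% TCA fixation, absorbance at 560 nm; bidirectional fit against DMSO.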

[16] = read-out: Interleukin-1 alpha (IL1a), IL1A (gene 3552); test: BSK_LPS_IL1a: BioMAP Diversity Plus: LPS Assay for Interleukin-1 alpha (IL1a) Biomarker Activity (AID 2283080); details: primary human HUVEC with PBMC; actives raise or lower the signal
Method in brief: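 Human umbilical vein endothelial cells co-cultured with PBMC and stimulated with LPS; IL-1a measured by ELISA 24 h after dosing. Bidirectional fitting against DMSO; cytotoxicity checked by SRB staining in parallel cultures.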

[17] = BSK_LPS_PGE2: BioMAP Diversity Plus: LPS Assay for Prostaglandin E2 (PGE2) Biomarker Activity (AID 2283082); details: primary human HUVEC with PBMC; actives raise or lower the signal
Method in brief: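 HUVEC plus PBMC co-culture stimulated with LPS; secreted PGE2 quantified by ELISA 24 h after chemical dosing. Activity fitted bidirectionally against DMSO as negative control and baseline; parallel SRB total-protein staining served as cytotoxicity check.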

[18] = read-out: Macrophage colony-stimulating factor (MCSF), CSF1 (gene 1435); test: BSK_LPS_MCSF: BioMAP Diversity Plus: LPS Assay for Macrophage colony-stimulating factor (MCSF) Biomarker Activity (AID 2283083); details: primary human HUVEC with PBMC; actives raise or lower the signal
Method in brief: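 HUVEC–PBMC co-culture, M-CSF measured by ELISA 24 h after chemical dosing. Fitted in both directions relative to DMSO as negative control; overt cytotoxicity assessed by SRB total-protein staining in parallel cultures.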

[19] = read-out: Tumor necrosis factor (Homo sapiens) (UniProt P01375); test: BSK_LPS_TNFa: BioMAP Diversity Plus: LPS Assay for Tumour Necrosis Factor alpha (TNFa) Biomarker Activity (AID 2283085); details: primary human HUVEC with PBMC; actives raise or lower the signal;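 on AC50: TNFa protein level quantified by ELISA in the co-culture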
Method in brief: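 Human umbilical vein endothelial cells co-cultured with PBMC were exposed to test chemical and TNFa measured by ELISA 24 h after dosing. Bidirectional curve fitting was done relative to DMSO as negative control and baseline.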

[20] = read-out: Vascular cell adhesion molecule 1 (VCAM1), VCAM1 (gene 7412); test: BSK_LPS_VCAM1: BioMAP Diversity Plus: LPS Assay for Vascular cell adhesion molecule 1 (VCAM1) Biomarker Activity (AID 2283086); details: primary human HUVEC with PBMC; actives raise or lower the signal
Method in brief: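 Human umbilical vein endothelial cells co-cultured with peripheral blood mononuclear cells under LPS stimulation were exposed to test chemical for 24 h. VCAM-1 levels were then measured by ELISA, with bidirectional curve fitting relative to DMSO as negative control and baseline.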

Sequence of Tumor necrosis factor (Homo sapiens) (P01375 whole entry, looked up): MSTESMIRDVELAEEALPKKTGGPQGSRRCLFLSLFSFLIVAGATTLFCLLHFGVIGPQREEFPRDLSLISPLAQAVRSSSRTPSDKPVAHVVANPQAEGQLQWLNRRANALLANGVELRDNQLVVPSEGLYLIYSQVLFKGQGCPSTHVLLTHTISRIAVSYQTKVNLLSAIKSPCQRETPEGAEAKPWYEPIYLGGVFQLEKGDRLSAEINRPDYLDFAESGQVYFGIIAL

CCCCCCCCCCC1CO1 (stereo not given)
outcome [1]: inactive
AC50 [2]: 28.5 µM (active)
AC50 [3]: 20 µM (active)
AC50 [4]: 27.6 µM (active)
AC50 [5]: 20 µM (active)
AC50 [6]: 25.7 µM (active)
AC50 [7]: 20 µM (active)
AC50 [8]: 29.3 µM (active)
AC50 [9]: 4.61 µM (active)
AC50 [10]: 33.4 µM (active)
AC50 [11]: 25.3 µM (active)
AC50 [12]: 24.2 µM (active)
AC50 [13]: 36.1 µM (active)
AC50 [14]: 28 µM (active)
AC50 [15]: 20 µM (active)
AC50 [16]: 31.8 µM (active)
outcome [17]: inactive
AC50 [18]: 31.6 µM (active)
AC50 [19]: 30.9 µM (active)
AC50 [20]: 32.3 µM (active)

CN(C)c1ccc(C(c2ccccc2)c2ccc(N(C)C)cc2)cc1
outcome [1]: inactive
outcome [2]: inactive
AC50 [3]: 3.87 µM (active)
outcome [4]: inactive
outcome [5]: inactive
outcome [6]: inactive
outcome [7]: inactive
outcome [8]: inactive
outcome [9]: inactive
outcome [10]: inactive
outcome [11]: inactive
outcome [12]: inactive
AC50 [13]: 13.6 µM (active)
outcome [14]: inactive
AC50 [15]: 12.5 µM (active)
AC50 [16]: 34.7 µM (active)
outcome [17]: inactive
AC50 [18]: 8.45 µM (active)
AC50 [19]: 1.6 µM (active)
AC50 [20]: 4.93 µM (active)

Cc1cccnc1
outcome [1]: inactive
outcome [2]: inactive
outcome [3]: inactive
outcome [4]: inactive
outcome [5]: inactive
outcome [6]: inactive
outcome [7]: inactive
outcome [8]: inactive
outcome [9]: inactive
outcome [10]: inactive
outcome [11]: inactive
outcome [12]: inactive
outcome [13]: inactive
outcome [14]: inactive
outcome [15]: inactive
outcome [16]: inactive
outcome [17]: inactive
outcome [18]: inactive
outcome [19]: inactive
outcome [20]: inactive

Cc1cc(-n2nc3ccc(Cl)cc3n2)c(O)c(C(C)(C)C)c1
outcome [1]: inactive
outcome [2]: inactive
outcome [3]: inactive
outcome [4]: inactive
outcome [5]: inactive
outcome [6]: inactive
outcome [7]: inactive
outcome [8]: inactive
outcome [9]: inactive
outcome [10]: inactive
outcome [11]: inactive
outcome [12]: inactive
outcome [13]: inactive
outcome [14]: inactive
outcome [15]: inactive
outcome [16]: inactive
outcome [17]: inactive
outcome [18]: inactive
outcome [19]: inactive
outcome [20]: inactive

CN(C)Cc1cc(C(C)(C)C)c(O)c(C(C)(C)C)c1
outcome [1]: inactive
outcome [2]: inactive
AC50 [3]: 23.9 µM (active) and 24.5 µM (active)
outcome [4]: inactive
outcome [5]: inactive
AC50 [6]: 12.1 µM (active) and 20 µM (active)
outcome [7]: inactive
outcome [8]: inactive
outcome [9]: inactive
outcome [10]: inactive
outcome [11]: inactive
outcome [12]: inactive
outcome [13]: inactive
outcome [14]: inactive
outcome [15]: inactive
outcome [16]: inactive
outcome [17]: inactive
outcome [18]: inactive
outcome [19]: inactive
outcome [20]: inactive

CC[N+](CC)(CC(=O)Nc1c(C)cccc1C)Cc1ccccc1 (tested in a mixture with another compound)
outcome [1]: inactive
outcome [2]: inactive
outcome [3]: inactive
outcome [4]: inactive
outcome [5]: inactive
outcome [6]: inactive
outcome [7]: inactive
outcome [8]: inactive
outcome [9]: inactive
outcome [10]: inactive
outcome [11]: inactive
outcome [12]: inactive
outcome [13]: inactive
outcome [14]: inactive
outcome [15]: inactive
outcome [16]: inactive
outcome [17]: inactive
outcome [18]: inactive
outcome [19]: inactive
outcome [20]: inactive

CCCCCCCCCC/C=C/C1CC(=O)OC1=O (stereo not given)
outcome [1]: inactive
outcome [2]: inactive
outcome [3]: inactive
outcome [4]: inactive
outcome [5]: inactive
outcome [6]: inactive
outcome [7]: inactive
outcome [8]: inactive
outcome [9]: inactive
outcome [10]: inactive
outcome [11]: inactive
outcome [12]: inactive
AC50 [13]: 27.7 µM (active)
outcome [14]: inactive
outcome [15]: inactive
outcome [16]: inactive
outcome [17]: inactive
outcome [18]: inactive
outcome [19]: inactive
outcome [20]: inactive
